From PubChem BioAssay AID1159580 (chemical genetic matrix, 2015)
The campaign covered roughly 5,500 compounds. About 2,000 (36%) were called active. Inconclusive results (about 18%) are left out. Cut-off read from the data, not from the text of the source: active = normalized growth mostly below about 0.91 (no sharp cut-off); inconclusive = no clear call, values can overlap the other calls; inactive = mostly above about 0.92. The list shows a part of the results.

Experiment: chemical genetic growth profiling, strain panel (AID 1159580);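 note: tested at 20 µM; growth read once vehicle control cultures reached saturation at 30 °C; 1 = growth at the plate median or of vehicle wells; lower values mean less growth of the strain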
Settings: growth OD

Measured: normalized growth

CCCCN(CC)c1c([N+](=O)[O-])cc(C(F)(F)F)cc1[N+](=O)[O-]
inactive: S. cerevisiae deletion strains, locus YJR075W, strain HOC1, stronger effect = lower value 1 | S. cerevisiae deletion strains, locus YKL009W, strain mrt4, stronger effect = lower value 1.04 | S. cerevisiae deletion strains, locus YKL068W, stronger effect = lower value 1.01 | S. cerevisiae deletion strains, locus YKL085W, strain MDH1 (second series), stronger effect = lower value 1.01 | S. cerevisiae deletion strains, locus YKL085W, strain MDH1, stronger effect = lower value 1.01 | S. cerevisiae deletion strains, locus YKL160W, strain elf1, stronger effect = lower value 1.02 | S. cerevisiae deletion strains, locus YKL190W, strain CNB1, stronger effect = lower value 1.02 | S. cerevisiae deletion strains, locus YKR001C, strain vps1, stronger effect = lower value 1.04 | S. cerevisiae deletion strains, locus YKR026C, strain gcn3, stronger effect = lower value 1.02 | S. cerevisiae deletion strains, locus YKR091W, strain srl3, stronger effect = lower value 1.01 | S. cerevisiae deletion strains, locus YLL001W, strain dnm1, stronger effect = lower value 1.01 | S. cerevisiae deletion strains, locus YLL026W, stronger effect = lower value 1 | S. cerevisiae deletion strains, locus YLL041C, strain sdh2, stronger effect = lower value 1.01 | S. cerevisiae deletion strains, locus YLR027C, strain aat2, stronger effect = lower value 0.996 | S. cerevisiae deletion strains, locus YLR039C, strain RIC1, stronger effect = lower value 1.02 | S. cerevisiae deletion strains, locus YLR058C, strain SHM2, stronger effect = lower value 1.01 | S. cerevisiae deletion strains, locus YLR102C, strain apc9, stronger effect = lower value 1.01 | S. cerevisiae deletion strains, locus YLR113W, strain HOG1, stronger effect = lower value 0.973 | S. cerevisiae deletion strains, locus YLR221C, strain rsa3, stronger effect = lower value 1 | S. cerevisiae deletion strains, locus YLR258W, strain gsy2, stronger effect = lower value 1.01 | S. cerevisiae deletion strains, locus YLR262C, strain YPT6 (second series), stronger effect = lower value 0.995 | S. cerevisiae deletion strains, locus YLR262C, strain YPT6, stronger effect = lower value 1.02 | S. cerevisiae deletion strains, locus YLR268W, strain sec22, stronger effect = lower value 1.02 | S. cerevisiae deletion strains, locus YLR320W, strain mms22, stronger effect = lower value 1.02 | S. cerevisiae deletion strains, locus YLR330W, strain CHS5, stronger effect = lower value 1.01 | S. cerevisiae deletion strains, locus YLR342W, strain FKS1 (second series), stronger effect = lower value 1.08 | S. cerevisiae deletion strains, locus YLR342W, strain FKS1, stronger effect = lower value 1 | S. cerevisiae deletion strains, locus YLR357W, strain rsc2, stronger effect = lower value 1.03 | S. cerevisiae deletion strains, locus YLR370C, strain arc18, stronger effect = lower value 1.01 | S. cerevisiae deletion strains, locus YLR371W, strain rom2, stronger effect = lower value 1.01 | S. cerevisiae deletion strains, locus YLR384C, strain iki3, stronger effect = lower value 1 | S. cerevisiae deletion strains, locus YLR418C, strain cdc73, stronger effect = lower value 1 | S. cerevisiae deletion strains, locus YML016C, strain PPZ1, stronger effect = lower value 1.01 | S. cerevisiae deletion strains, locus YML032C, strain rad52, stronger effect = lower value 1.02 | S. cerevisiae deletion strains, locus YML120C, strain ndi1, stronger effect = lower value 1.03 | S. cerevisiae deletion strains, locus YML124C, strain tub3, stronger effect = lower value 1.01 | S. cerevisiae deletion strains, locus YMR058W, strain fet3, stronger effect = lower value 1.02 | S. cerevisiae deletion strains, locus YMR078C, strain ctf18, stronger effect = lower value 1.01 | S. cerevisiae deletion strains, locus YMR125W, strain sto1, stronger effect = lower value 1.01 | S. cerevisiae deletion strains, locus YMR129W, stronger effect = lower value 1.02 | S. cerevisiae deletion strains, locus YMR205C, strain PFK2, stronger effect = lower value 1 | S. cerevisiae deletion strains, locus YMR223W, strain ubp8, stronger effect = lower value 1.02 | S. cerevisiae deletion strains, locus YMR231W, strain pep5, stronger effect = lower value 0.997 | S. cerevisiae deletion strains, locus YMR263W, strain SAP30, stronger effect = lower value 1.02 | S. cerevisiae deletion strains, locus YMR307W, strain GAS1, stronger effect = lower value 0.998 | S. cerevisiae deletion strains, locus YNL067W, strain RPL9B, stronger effect = lower value 1.01 | S. cerevisiae deletion strains, locus YNL071W, strain lat1, stronger effect = lower value 1.02 | S. cerevisiae deletion strains, locus YNL128W, strain TEP1, stronger effect = lower value 1.02 | S. cerevisiae deletion strains, locus YNL153C, strain GIM3, stronger effect = lower value 1.01 | S. cerevisiae deletion strains, locus YNL183C, strain NPR1, stronger effect = lower value 0.999 | S. cerevisiae deletion strains, locus YNL209W, strain ssb2, stronger effect = lower value 1.01 | S. cerevisiae deletion strains, locus YNL233W, strain BNI4, stronger effect = lower value 1.01 | S. cerevisiae deletion strains, locus YNL248C, strain rpa49, stronger effect = lower value 1.02 | S. cerevisiae deletion strains, locus YNL250W, strain rad50, stronger effect = lower value 1 | S. cerevisiae deletion strains, locus YNL271C, strain bni1, stronger effect = lower value 1.01 | S. cerevisiae deletion strains, locus YNL298W, strain CLA4, stronger effect = lower value 1.01 | S. cerevisiae deletion strains, locus YNL307C, strain MCK1, stronger effect = lower value 1.02 | S. cerevisiae deletion strains, locus YNL322C, strain KRE1 (second series), stronger effect = lower value 1.01 | S. cerevisiae deletion strains, locus YNL322C, strain KRE1, stronger effect = lower value 1.01 | S. cerevisiae deletion strains, locus YNR049C, strain mso1, stronger effect = lower value 1.01 | S. cerevisiae deletion strains, locus YNR052C, strain pop2, stronger effect = lower value 1.02 | S. cerevisiae deletion strains, locus YOL006C, strain TOP1, stronger effect = lower value 1.01 | S. cerevisiae deletion strains, locus YOL012C, strain htz1 0.93 | S. cerevisiae deletion strains, locus YOL147C, strain pex11, stronger effect = lower value 1.01 | S. cerevisiae deletion strains, locus YOR001W, strain rrp6, stronger effect = lower value 1.03 | S. cerevisiae deletion strains, locus YOR061W, strain CKA2, stronger effect = lower value 1.01 | S. cerevisiae deletion strains, locus YOR069W, strain VPS5, stronger effect = lower value 1.01 | S. cerevisiae deletion strains, locus YOR070C, strain gyp1, stronger effect = lower value 1.02 | S. cerevisiae deletion strains, locus YOR080W, strain dia2, stronger effect = lower value 1 | S. cerevisiae deletion strains, locus YOR083W, strain WHI5, stronger effect = lower value 1.02 | S. cerevisiae deletion strains, locus YOR106W, strain vam3, stronger effect = lower value 0.994 | S. cerevisiae deletion strains, locus YOR136W, strain idh2, stronger effect = lower value 1.01 | S. cerevisiae deletion strains, locus YOR144C, strain elg1, stronger effect = lower value 1.01 | S. cerevisiae deletion strains, locus YOR184W, strain ser1, stronger effect = lower value 1.03 | S. cerevisiae deletion strains, locus YOR231W, strain MKK1, stronger effect = lower value 1.06 | S. cerevisiae deletion strains, locus YOR265W, strain rbl2, stronger effect = lower value 1.03 | S. cerevisiae deletion strains, locus YOR270C, strain vph1, stronger effect = lower value 1.06 | S. cerevisiae deletion strains, locus YOR290C, strain snf2, stronger effect = lower value 1.04 | S. cerevisiae deletion strains, locus YOR316C, strain cot1, stronger effect = lower value 1.01 | S. cerevisiae deletion strains, locus YPL051W, strain arl3, stronger effect = lower value 1 | S. cerevisiae deletion strains, locus YPL055C, strain LGE1, stronger effect = lower value 1.01 | S. cerevisiae deletion strains, locus YPL078C, strain atp4, stronger effect = lower value 1.02 | S. cerevisiae deletion strains, locus YPL106C, strain sse1, stronger effect = lower value 1.03 | S. cerevisiae deletion strains, locus YPL240C, strain hsp82, stronger effect = lower value 1.01 | S. cerevisiae deletion strains, locus YPL241C, strain CIN2, stronger effect = lower value 1.01 | S. cerevisiae deletion strains, locus YPL256C, strain CLN2, stronger effect = lower value 1.05 | S. cerevisiae deletion strains, locus YPR119W, strain clb2, stronger effect = lower value 1.01 | S. cerevisiae deletion strains, locus YPR141C, strain kar3, stronger effect = lower value 1.01 | S. cerevisiae deletion strains, locus YPR163C, strain tif3, stronger effect = lower value 1.01 | S. cerevisiae deletion strains, locus YPR167C, strain met16, stronger effect = lower value 1.02 | S. cerevisiae deletion strains, strain wtn01, stronger effect = lower value 1.01 | S. cerevisiae strains, strain wild type, stronger effect = lower value 1.01
